From the supplement of paper PMC7156485
± gives the standard deviation of the averaged measurements.

Key:
Details in all cases: concentration: 10 µM; 24 h
HCC1569 [1] = assay: cell number relative to DMSO (% of DMSO); higher = more cells (less growth inhibition / toxicity)
Summary of the method: (§1)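 For HCC1569 and TDF cells, compounds at 10 µM were applied for 24 h at 37 °C in triplicate in 384-well plates. Cells were fixed in 3.7% formaldehyde, stained for H1.0 and with DAPI, and imaged at ×10 over six fields per well. The endpoint, H1.0 nuclear intensity or cell number, is shown as percent of the plate control using the median of replicates. Positional effects were smoothed for HCC1569 only.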

TDF [2] = assay: as above
Summary of the method: as §1

TDF [3] = assay: H1.0 immunofluorescence intensity relative to DMSO (% of DMSO); higher = stronger H1.0 induction, active = 120 or more
Summary of the method: as §1

HCC1569 [4] = assay: H1.0 immunofluorescence intensity relative to DMSO (% of DMSO); higher = stronger H1.0 induction, active = 140 or more
Summary of the method: as §1
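Wherever H1.0 immunofluorescence intensity relative to DMSO is given: TDF is a line of transformed human dermal fibroblasts of mesenchymal origin.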
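Wherever cell number relative to DMSO is given: TDF denotes transformed human dermal fibroblasts of mesenchymal origin.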

SMILES | cell number (HCC1569 [1]) | cell number (TDF [2]) | H1.0 immunofluorescence intensity (TDF [3]) | H1.0 immunofluorescence intensity (HCC1569 [4])
CCCS(=O)(=O)Nc1ccc(F)c(C(=O)c2c[nH]c3ncc(Cl)cc23)c1F | 96.8 | 92.9 | 105 (inactive) | 111 (inactive)
Cc1ccc(N(CC2=NCCN2)c2cccc(O)c2)cc1 [Phentolamine] | 107 | 100 | 99.7 (inactive) | 96.6 (inactive)
C#C[C@@]1(OC(C)=O)CC[C@H]2[C@@H]3CCC4=CC(=O)CC[C@@H]4[C@H]3CC[C@@]21C [(17beta)-17-ethynyl-3-oxoestr-4-en-17-yl acetate] | 90.4 | 96.8 | 95.5 (inactive) | 121 (inactive)
CS(=O)(=O)O.Cc1c(O)cccc1C(=O)NC(CSc1ccccc1)C(O)CN1CC2CCCCC2CC1C(=O)NC(C)(C)C (centres undefined) [Nelfinavir mesylate] | 102 | 112 | 90.6 (inactive) | 116 (inactive)
C1CCC(C(CC2CCCCN2)C2CCCCC2)CC1.O=C(O)C=CC(=O)O (centres undefined) | 19 | 5.25 | 273 (active) | 117 (inactive)
CCC1=C(C)CN(C(=O)NCCc2ccc(S(=O)(=O)NC(=O)NC3CCC(C)CC3)cc2)C1=O (centres undefined) [Glimepiride] | 102 | 111 | 93.1 (inactive) | 106 (inactive)
CCCc1cc(=O)oc2c(C(=O)N3CCCc4ccccc43)c(OC)cc(OC)c12 | 55.5 | 46.1 | 108 (inactive) | 159 (active)
CC(C)N(CCC(=O)c1ccc2ccccc2c1)Cc1ccccc1.Cl [JAK3 Inhibitor IV] | 101 | 97 | 96.1 (inactive) | 110 (inactive)
O=[N+]([O-])c1ccc([O-])c(OS(=O)(=O)[O-])c1.[K+].[K+] [dipotassium 5-nitro-2-oxidophenyl sulfate] | 99.5 | 108 | 90.9 (inactive) | 100 (inactive)
CCn1cc(C(=O)O)c(=O)c2cc(F)c(N3CCNCC3)nc21 [Enoxacin] | 105 | 91.3 | 98.8 (inactive) | 106 (inactive)
CCCCCCCCCCCCCCCC(=O)NCC(COP(=O)([O-])OCC[N+](C)(C)C)OC (racemic) [rac-2-Methoxy-3-hexadecanamido-1-propylphosphocholine] | 75.4 | 65 | 185 (active) | 142 (active)
Cl.FC(F)(F)c1cc(COC2CCCNC2c2ccccc2)cc(C(F)(F)F)c1 [L-733,060 hydrochloride] | 91.2 | 91.3 | 108 (inactive) | 118 (inactive)
CCCCNc1cc(C(=O)O)cc(S(N)(=O)=O)c1Oc1ccccc1 [Bumetanide] | 102.7 ± 0.95 | 105 ± 2 | 96.4 (inactive) | 100 (inactive)
O=C(Nc1ccc(Cl)cc1)c1ccccc1NCc1ccncc1 [VEGF Receptor Tyrosine Kinase Inhibitor II] | 106 | 96.3 | 96.5 (inactive) | 98.1 (inactive)
COc1cc2c(cc1OC)C(=O)C(CC1CCN(Cc3ccccc3)CC1)C2.Cl.Cl (centres undefined) [Donepezil.HCl] | 101 | 114 | 95.8 (inactive) | 105 (inactive)
CNC(=O)c1ccccc1Sc1ccc2c(C=Cc3ccccn3)n[nH]c2c1 [Axitinib] | 67.8 | 46.4 | 99.1 (inactive) | 134 (inactive)
Cl.O=c1n(CCCN2CCN(c3cccc(Cl)c3)CC2)nc2ccccn12 [Trazodone hydrochloride] | 102 | 116 | 89.5 (inactive) | 101 (inactive)
COc1ccc2ccc(=O)oc2c1CC=C(C)C [Osthole] | 97.3 | 92.5 | 103 (inactive) | 99.9 (inactive)
Cl.OC(CN1CCN(c2cccc(Cl)c2)CC1)C(c1ccccc1)c1ccccc1 (centres undefined) | 102 | 111 | 94.8 (inactive) | 88.3 (inactive)
COc1cc2c(c(OC)c1OC)-c1ccc(OC)c(=O)cc1C(NC=O)CC2 (centres undefined) [N-Formyl-Deacetylcolchicine] | 98.9 | 92.9 | 91.7 (inactive) | 81.9 (inactive)
O=C1Nc2ccccc2C1=C1Nc2ccccc2C1=O [Indirubin] | 97.2 | 94.7 | 105 (inactive) | 102 (inactive)
